In the library only some 8.3% were active in any assay of this set; here they are far more common.
HCMV antiviral – qHTS Assay for inhibitors of the human cytomegalovirus (HCMV) | HFF cells, HCMV-luciferase reporter, 72 h; hits give low values | activity change, negative = inhibition, % at 57.5 µM | actives 4.5% (n = 410,000) | AID 1259415, 2018; in the data active = activity change below about -60%; inconclusive = no clear call, values can overlap the other calls; inactive = above about -39%
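Cell-based, HFFs, 1000 cells/well, 16 h 37C; cpds in DMSO + HCMV-luc, MOI 1 PFU/cell; 72 h 37C; OneGlo luminescence after 5 min RT; norm. to buffer vs Salinomycin 10uM.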
MARV entry inh – qHTS for inhibitors of binding or entry into cells for Marburg Virus; Marburg virus pseudotyped entry inhibition, cell reporter; Potency, µM (highest dose often 37.8 µM), for the others: at the highest dose activity change, negative = inhibition, most hits filed as inhibitors; actives 1.8% (n = 300,000); AID 540276, 2011; calls by dose curve; tested in HEK293 cells; note: potency is the fitted concentration of half-maximal effect
Lassa entry inh – qHTS for Inhibitors of binding or entry into cells for Lassa Virus. Potency, µM (titrated, usually from 37.9 µM), inactives show top-dose activity change, negative = inhibition, usual class: inhibitors. AID 540256, 2011. actives 1.2% (n = 300,000). Lassa virus pseudotype entry inhibition, cell reporter; calls by dose curve; tested in HEK293 cells; note: potency is the fitted concentration of half-maximal effect; nearly all actives have a fitted effect of over 50% in size
HCV inh – qHTS Assay for Inhibitors of Hepatitis C Virus (HCV) | Huh7.5.1 HCVcc-Cre infection, luciferase reporter, 44 h | Potency, µM (highest dose often 41.8 µM), for inactives: at the top dose activity change, negative = inhibition, actives largely listed as inhibitors | actives 3.4% (n = 340,000) | AID 651820, 2012; note: potency is the fitted concentration of half-maximal effect
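Seed cells (1,000/well) for 4 h; treat with compound and infect with HCVcc-Cre, moi about 0.5. Incubate 44 h, then detect luciferase activity.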
Giardia FBPA inh – qHTS Assay for Inhibitors of Fructose-1,6-bisphosphate Aldolase from Giardia Lamblia. purified Giardia FBPA. Potency, µM (series often up to 59.6 µM), for the others: top-dose activity, negative = inhibition, hits mostly inhibitors. actives 0.71% (n = 290,000); note: potency is the fitted concentration of half-maximal effect; nearly all actives have a fitted effect of over 55% in size
Target sequence (A8B2U2 whole entry, looked up): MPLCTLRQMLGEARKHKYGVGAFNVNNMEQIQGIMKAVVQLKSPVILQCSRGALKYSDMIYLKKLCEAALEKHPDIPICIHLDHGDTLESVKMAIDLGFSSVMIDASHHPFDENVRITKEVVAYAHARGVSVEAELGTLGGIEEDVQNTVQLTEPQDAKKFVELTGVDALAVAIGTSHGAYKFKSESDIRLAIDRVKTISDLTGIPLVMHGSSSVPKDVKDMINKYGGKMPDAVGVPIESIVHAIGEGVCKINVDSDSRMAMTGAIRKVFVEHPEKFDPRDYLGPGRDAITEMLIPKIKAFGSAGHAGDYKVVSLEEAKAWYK
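Giardia FBPA (40 nM reagent) was preincubated 10 min at RT with compound (up to 57.5 uM final), then substrate plus GAPDH/TPI/NAD/arsenate coupling system with diaphorase/resazurin was added; resorufin fluorescence (525/598 nm) was read after 20 min.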
FMDV antiviral – High Throughput Screening for Foot and Mouth Disease Virus Antivirals | FMDV antiviral cell-based qHTS | Potency, µM (doses to about 57.9 µM), for inactives: at the highest dose activity change, negative = inhibition, usual class: inhibitors | actives 1.2% (n = 410,000) | AID 1159524, 2015; calls by dose curve; tested in HEK293T cells; note: read-out not given here; potency is the fitted concentration of half-maximal effect; nearly all actives have a fitted effect of over 45% in size
Active calls of the source: *; ? = inconclusive; / = no result given; [ ] = remark or other dose. Unless noted, calls come from the whole dose curve; as a rule, active = well fitted curve in the direction sought with a large enough effect; inconclusive = small, poorly fitted or top-dose-only effect, or another doubt; inactive = no such curve, though single readings can be large; an effect the other way counts as inactive or inconclusive. % is set by controls: 0 for no effect and ±100 for the full control effect.

SMILES	HCMV antiviral	MARV entry inh	Lassa entry inh	HCV inh	Giardia FBPA inh	FMDV antiviral
Cc1cc2oc(=O)cc(-c3cc4ccccc4o3)c2cc1OC(=O)N(C)C	-16	3%[46.1 µM]	-23%[46.1 µM]	5µM*	/	-28%
Cc1cc(C(=O)CN2C(=O)NC(c3ccccc3)(c3ccccc3)C2=O)c(C)n1Cc1ccco1	21	?	-1%	-7%	-10%	44%
N=c1c(C(=O)NCCc2ccccc2)cc2c(=O)n3ccccc3nc2n1CCCN1CCOCC1	-17	7.1µM*	?	?	3%	-4%
O=C(COC(=O)C1(c2ccccc2F)CCCC1)NCc1cccs1	-69*	?	?	-18%	-4%	-24%
O=C1C(Cl)=C(Cl)C(=O)C(Cl)=C1Cl	/	/	/	/	0.56µM*	-28%
CC(=O)NC(c1cc(Cl)c2ccccc2c1O)C(C)C (centres undefined)	-9	/	/	/	/	-27%
CCc1ccc(/C=C2\SC(=S)N(CCCC(=O)Nc3ccccn3)C2=O)cc1	-103*	?	11µM*	-4%	1%	20µM*
COc1cccc(-c2nc(CS(=O)CC(=O)N3CCN(c4cccc(C(F)(F)F)c4)CC3)c(C)o2)c1 (centres undefined)	?	/	-22%[46.1 µM]	/	/	?
Cc1cc(/C=C(\C#N)C(=O)N2CCOCC2)c(C)n1C1CCCC1	-84*	4%	/	-15%	-5%	-3%
COc1ccc(CNC(=O)c2ccc(CS(=O)Cc3ccccc3Cl)o2)cc1 (centres undefined)	?	/	?	/	/	-28%
COc1ccc(-c2noc(CCC(=O)NC3CCCC3)n2)cc1	?	1%[46.1 µM]	-8%[46.1 µM]	-11%	5%	-5%
CCNc1ccc(Br)cc(C(=O)/C=C/c2ccc(Cl)cc2Cl)c1=O	-103*	?	?	8.9µM*	?	?
Cc1ccsc1CN1CCc2nnc(CCNC(=O)c3ccc(F)cc3)n2CC1	/	/	/	/	/	-4%
COCCn1c(=O)c(-c2ccc(Cl)cc2)nc2cnc(N3CCOCC3)nc21	/	/	/	/	4%	-14%
C#Cc1cccc(C(=O)N(Cc2cccnc2)CC2CCCN(C3CCCCC3)C2)c1 (centres undefined)	-63*	/	/	/	/	-10%
C/C=C(\C)[C@H](O)C[Si](C)(C)c1ccccc1	/	/	/	/	-1%	/
COc1cccc(-c2nc(NCc3cccnc3)c3ccccc3n2)c1O	55	?	-21%[46.1 µM]	?	21%	8%
CCOC(=O)C(NC(C)=O)C(OC(C)=O)c1cccc(N(CCCl)CCCl)c1 (centres undefined)	-64*	?	?	-20%	0%	-7%
CCOC(=O)Cc1csc(NC(=O)Nc2ccc(OC(F)(F)F)cc2)n1	30	?	?	10µM*	3%	?
CCc1nnc(NC(=O)c2nc(S(=O)(=O)Cc3ccccc3)ncc2Cl)s1	-101*	?	?	?	/	-69%
O=c1[nH]c2ccccc2n1C1CCN(C(c2nnnn2-c2ccc3c(c2)OCCO3)C2CC2)CC1 (centres undefined)	?	/	/	/	/	-19%
COc1cc(CCC(=O)NCc2ccc3c(c2)CCN3C(=O)c2ccc(F)cc2)cc(OC)c1OC	8	/	-1%[46.1 µM]	/	/	-6%
CCc1ccc(C2c3[nH]c4ccccc4c3CCN2C(=O)CN2CCN(CC)CC2)cc1 (centres undefined)	24	13µM*	?	?	1%	-21%
COc1cccc(-c2ccc3ncnc(N4CCOCC4)c3c2)c1	/	/	/	/	4%	-21%
CCCCC(=O)Nc1nc(C)c(C(C)=O)s1	162	/	/	-26%	0%	28%
SMILES	HCMV antiviral	MARV entry inh	Lassa entry inh	HCV inh	Giardia FBPA inh	FMDV antiviral
COc1ccc(-c2onc(C)c2C)cc1S(=O)(=O)N(C)Cc1ccccc1	?	/	-18%[46.1 µM]	/	/	?
CC1CCN(S(=O)(=O)c2ccc3c(c2)CCN3)CC1	105	/	9%[46.1 µM]	/	/	38%
COc1cccc(/C=C2\SC(=S)N(CCCC(=O)N3CCCCC3CCO)C2=O)c1 (centres undefined)	-110*	/	/	?	/	-18%
CC1CCCC(NC(=O)NC(=O)CCl)C1C (centres undefined)	-29	-8%	0%	?	-16%	20µM*
O=C(Cc1csc(Nc2nc(=S)[nH]c3ccccc23)n1)NCc1ccccc1Cl	-4	?	?	11µM*	3%	0%
O=C(Nc1ccccc1)c1cc(C2COCCN2C(=O)c2cccs2)on1 (centres undefined)	-85*	/	/	/	/	-3%
Cc1ccc(NC(=O)CCS(=O)(=O)c2ccc(Br)s2)c(Br)c1	-7	2%[46.1 µM]	-10%[46.1 µM]	/	/	-24%
O=C(O)CN1C(=O)COc2ccc(S(=O)(=O)N3CCCCCC3)cc21	-61*	/	/	22%	6%	-15%
COc1cc2cc(CNc3ccc(C)cc3)c(=O)n(CC(=O)Nc3ccc(C(C)C)cc3)c2cc1OC	-105*	/	1%[46.1 µM]	/	/	9%
O=C(COC(=O)C1(c2ccccc2F)CCCC1)NCc1ccc2c(c1)OCO2	-60*	-7%	?	?	-6%	0%
CC1CCCN(CC(O)CN2CCN(CC(O)CN3CCCC(C)C3)C(C)C2)C1 (centres undefined)	-13	1.1µM*	3%[46.1 µM]	9%	/	5%
CC(C)c1ccc(C(=O)Nc2ccc(N3CCOCC3)cc2)cc1	-66*	?	-24%	?	-1%	-19%
N[C@]1(C(=O)O)CC[C@@H](C(=O)O)C1 (racemic)	/	/	/	/	/	-7%
COc1ccc(N2CCN(c3ncnc4onc(C)c34)CC2)cc1	-69*	/	8%[46.1 µM]	/	/	?
CCc1cc2c(cc3c(=O)n(CC(=O)N4CCN(c5cccc(C)c5C)CC4)nc(CC)n32)s1	-3	?	/	/	/	-10%
COc1cc(C)c(NC(=O)c2cc(C3CC3)nc3c2cnn3C(C)C)cc1OC	8	/	/	5µM*	/	?
CCOC(=O)N1C(=O)C[C@](Sc2ccc(OC)cc2)(c2nc(C)no2)[C@H]1c1ccc(OC)cc1	-22	/	/	/	/	/
Cc1csc(NC(=O)CSc2nnc3ncccn23)n1	-87*	4%	4%	4%	0%	-12%
COc1ccccc1CNC(=O)N1CCN(S(=O)(=O)c2ccc(Cl)cc2)CC1	-15	0%	-7%	19%	4%	-10%
